# Screen size: about 190,000 compounds; about 930 (0.49%) were called active. This is one part of the list. Entries with a potency or affinity are not part of this list. Values without a mark were called inactive.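 Rule for the calls: active = z-score of insulin promoter reporter brightness in nuclei below -3 at 5 µM, with at least 500 cells counted; inconclusive = wells with under 500 cells, flagged as toxic or sparse; inactive = the rest.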
# Assay: decrease of insulin promoter-GFP reporter – imaging, high-content screening, mouse beta cells (AID 1628)
# Conditions: MIN6 insulin promoter GFP reporter, at 5 µM, hits give low values
row,SMILES,z-score
1,CC(C)SC1=NC(C)(C)C=C(/C=C/c2ccc(Cl)cc2Cl)N1,3.58
2,CC(O)c1nc2ccccc2n1CCOc1ccccc1 (stereo unspecified),1.64
3,COC(=O)c1ccc(OCCn2cnc3ccccc3c2=O)cc1,0.57
4,CCCS(=O)(=O)N1CCN(Cc2ccccc2[N+](=O)[O-])CC1,-3.06 (active)
5,C=CCn1c(=NC(=O)c2cc(-c3cccs3)nc3ccccc23)sc2cc(S(N)(=O)=O)ccc21,8.96
6,N#CC1CC(c2ccc([N+](=O)[O-])cc2)=NN1c1ccc([N+](=O)[O-])cc1 (stereo unspecified),5.36
7,COc1ccc(S(=O)(=O)N2CCCCC2)cc1NC(=O)CSc1ncnc2ccccc12,-4.48 (active)
8,Cc1cccc(OCCNc2nc3c(c(=O)n(C)c(=O)n3C)n2C)c1,4.22
9,CCOc1ccc(NC(=O)NC2CC(=O)N(c3ccc(OC)cc3)C2)cc1 (stereo unspecified),2.29
10,COc1cccc(OCCOc2cccc(/C=N/n3cnnc3)c2)c1,-5.3 (active)
11,CCOc1ccc(NC(=O)C2CCC(C)(C(=O)O)C2(C)C)cc1 (stereo unspecified),3.64
12,CC(C)(C)NC(=O)CSc1n[nH]c(=O)n1-c1ccccc1,2.5
13,CCN1/C(=C\C=C(C(C)=O)C(C)=O)Sc2ccccc21,7.73
14,Cc1nc([N+](=O)[O-])c(Br)n1CC(=O)c1cccc([N+](=O)[O-])c1,2.48
15,O=C(NCCN1CCN(Cc2ccc([N+](=O)[O-])cc2)CC1)C(=O)Nc1ccccc1,-3.53 (active)
16,CN(C)CCOCCOc1ccccc1-c1ccccc1,4.97
17,COc1ccc(Cn2c(=O)sc3ccccc32)cc1OC,-3.63 (active)
18,C=CCn1c(SCC(=O)Nc2nccs2)nnc1-c1cc2cccc(OC)c2o1,-3.45 (active)
19,CC1=CN2C(=N)/C(=C/c3ccc([N+](=O)[O-])o3)C(=O)N=C2S1,8.52
20,OC1(c2cn(Cc3ccccc3)nn2)CCCCC1,5.88
21,Cc1ccc(NS(=O)(=O)c2cc(C(=O)O)ccc2Cl)c(C)c1,1.63
22,CC(NC(=O)/C(C#N)=C1\N=C(NC(=O)c2cccs2)c2ccccc21)c1ccccc1 (stereo unspecified),3.96
23,C=C(C)Cn1c(CCCNC(=O)CC)nc2ccccc21,0.76
24,CC(C)CCn1nc(C(=O)Nc2nc3c(s2)CCCC3)c2ccccc2c1=O,-3.57 (active)

row,SMILES,z-score
1,COc1ccc(CC(=O)NNC(=S)Nc2ccccc2)cc1Cl,2.56
2,Cn1c(=O)c(N)c2c3c(c(Br)ccc31)C(=O)c1ccccc1-2,16.9
3,CCOC(=O)C1=C(c2ccccc2)NC(N)=NC1c1ccc(OCc2ccc(Cl)cc2)c(OC)c1 (stereo unspecified),-3.43 (active)
4,O=c1c([N+](=O)[O-])cccn1Cc1ccc(F)cc1Cl,3.36
5,O=[N+]([O-])c1ccc(N/N=C/c2ccc[nH]2)cc1,12.9
6,O=C(Nc1ccc(N2CCCCC2)cc1)c1cccnc1,3.44
7,CCCCn1c(SCc2ncc(-c3ccccc3)o2)nc2cc(S(N)(=O)=O)ccc21,-5.03 (active)
8,CCCCCCCCCCCC(=O)c1c(O)cccc1O,-0.04
9,COc1ccc(-c2nn(-c3ccccc3)cc2/C=C(\C#N)S(=O)(=O)c2ccccc2)cc1OC,-4.08 (active)
10,CN1/C(=C\C=C2/SC(=S)NC2=O)C(C)(C)c2ccccc21,13.4
11,Cc1ccc(C(C)C)c(OCc2nn(CC(=O)c3ccc(Cl)cc3)c3[n+]2CCCCC3)c1,-4.3 (active)
12,Clc1ccc2[nH]c3c(NCC4CCCO4)ncnc3c2c1 (stereo unspecified),-4.6 (active)
13,CC(C)CCN(C(=S)Nc1cccc(F)c1)C(C)c1cccs1 (stereo unspecified),4.77
14,O=C(CN1CCN(C(=O)c2ccco2)CC1)Nc1ccccc1-c1ccccc1,-4.53 (active)
15,COc1ccc(C2CC(=O)N(CCCN(C)CCc3ccc(OC)c(OC)c3)C2)cc1 (stereo unspecified),1.63
16,Cc1ccccc1N=Nc1c(C)[nH]n(C(N)=S)c1=O,-9.54 (active)
17,CC1(C)c2ccccc2N2CC(=O)NC21/C=C/c1ccco1 (stereo unspecified),3.29
18,CC(C)N1CCc2c(sc(NC(=O)c3cc4cc([N+](=O)[O-])ccc4s3)c2C(N)=O)C1,7.47
19,CCN1C(=O)/C(=C/C=C2\N(CC)c3cc(S(=O)(=O)N(C)C)ccc3N2c2ccccc2)SC1=S,13.2
20,Cc1nn(Cc2ccccc2Cl)c2sc(C(=O)NCCCn3ccnc3)cc12,-4.53 (active)
21,N/C(=N\OC(=O)N1c2ccccc2Sc2ccccc21)c1ccccc1,-3.28 (active)
22,O=C(Cn1ncn2c(cc3ccccc32)c1=O)NCc1ccco1,3.78
23,c1ccc(CCn2nnnc2C(c2cccs2)N2CCN(Cc3ccc4c(c3)OCO4)CC2)cc1 (stereo unspecified),-4.21 (active)
24,CC(C)NC(=O)/C(C#N)=C\c1ccc(N(C)C)o1,11.5

row,SMILES,z-score
1,CCN(CC)CCn1c(=S)[nH]c2ccc(Cl)cc2c1=O,3.97
2,COc1cc(OC)c(OC)cc1C#N,0.13
3,Cc1nc2ccccn2c1C(=O)NCc1ccc2c(c1)OCO2,-5.57 (active)
4,Cc1cccc(NC(=O)Cn2cc([N+](=O)[O-])cn2)n1,2.86
5,O=C(Nc1ccccc1)C(O)C(O)C(=O)Nc1ccccc1 (stereo unspecified),-0.63
6,NC(=O)c1sc2nccc(Nc3ccccc3)c2c1N,-3.42 (active)
7,CCOC(=O)c1cnn(-c2cc(C)nc3c(-c4ccccc4)cnn23)c1N,3.62
8,CCN(C(=O)COC(=O)c1cccnc1Nc1cccc(C(F)(F)F)c1)C1CCS(=O)(=O)C1 (stereo unspecified),-4.37 (active)
9,Nc1c(C(=O)c2ccccc2)sc2nsc(SCCN3CCCC3)c12,6.03
10,Cc1nn(-c2ccccc2)c(C)c1NC(=O)CCl,3.88
11,C=CCN1C=CC(=CC=C(C#N)C#N)C=C1,3.27
12,CC1CCCC(C)N1C(=O)CSc1nnc(-c2cccs2)o1 (stereo unspecified),3.46
13,C/C(=N\NC(=O)c1cc(-c2ccccn2)nc2ccccc12)c1cccc([N+](=O)[O-])c1,4.2
14,Cc1ccc(C)c(N=Nc2ccc(O)c3ncccc23)c1,-4.77 (active)
15,Cc1ccccc1NC(=S)N(CCN(C)C)C(C)c1ccccn1 (stereo unspecified),-6.19 (active)
16,CCCCOc1ccc(-c2cc(C(F)(F)F)c(C#N)c(SCC(=O)O)n2)cc1,4.82
17,COc1ccc(CN=Cc2[nH]c3ccc(Br)c(Cl)c3c2O)cc1,8.49
18,Cc1ccccc1-c1nnc(-c2ccc(Cl)cc2)o1,3.54
19,CCc1cc2c(CN3CCN(CCO)CC3)cc(=O)oc2cc1O,3.59
20,C/C(N)=C(/C#N)C(=O)CSc1nnnn1-c1ccc(C)cc1C,-3.38 (active)
21,O=C1/C(=N\S(=O)(=O)c2cccs2)C([n+]2cccc(Cc3ccccc3)c2)=C([O-])c2ccccc21,6.82
22,Cn1c(=O)c(NC2CCCCC2)c2c3c(cccc31)C(=O)c1ccccc1-2,16.9
23,Cc1cc(/C=C2\SC(=S)NC2=O)c(C)n1C1CC1,3.04
24,C#CCn1c(=NC(=O)c2sc3ccccc3c2Cl)sc2cc(S(N)(=O)=O)ccc21,-3.78 (active)

row,SMILES,z-score
1,Cc1cccc2cc3c(N)c(C(=O)N4CCc5ccccc54)sc3nc12,4.42
2,CCc1c(C(=O)NC2CCCCC2)[nH]c(C)c1C(C)=O,3.85
3,COCc1c(C(=O)OCC(=O)c2c(N)n(CC(C)C)c(=O)n(C)c2=O)oc2ccccc12,-4.37 (active)
4,C=CCN1C(=O)/C(=C/c2ccc(N(C)C)cc2)S/C1=N\c1nnc(CC)s1,14.1
5,N#C/C(=C\c1ccc(N2CCOCC2)o1)C(=O)NCCc1ccccc1,4.72
6,COC(=O)c1cn(NC(=O)/C=C/c2cc(OC)ccc2OC)c(=O)c2ccccc12,-3.15 (active)
7,CCOC(=O)CSC1=C(C#N)C(c2ccc(C)s2)CC(=O)N1 (stereo unspecified),-3.15 (active)
8,CCOc1cccc(-c2nnc3sc(-c4cc(OC)c(OC)c(OC)c4)nn23)c1,-3.61 (active)
9,CN(C)c1nc(N)nc(/C(C#N)=C/C2CC3C=CC2C3)n1 (stereo unspecified),3.05
10,c1ccc2c(c1)oc1c(N3CCN(Cc4ccc5c(c4)OCO5)CC3)ncnc12,-6.44 (active)
11,CC1(C)Cc2c(c(-c3ccccc3)[nH]c(=O)c2C#N)CO1,3.41
12,CC1(C#CC[N+]2(C)CCCCC2)CCC2C(O1)c1ccccc1OC2(C)C (stereo unspecified),3.38
13,Cc1ccc(Nc2cc(C)nn2-c2nc(C)cc(=O)[nH]2)cc1,-3.51 (active)
14,C1=C(N2CCOCC2)/C(=C/c2nc3ccccc3[nH]2)CC1,3.43
15,Cc1sc2ncnc(NCCCn3ccnc3)c2c1C,-3.16 (active)
16,CC1CN(Cc2cc(=O)[nH]c(C3CC3)n2)CC(C)O1 (stereo unspecified),-3.69 (active)
17,CCOc1ccc(C(=O)O)cn1,0.1
18,CCOc1cc(N(CC)CC)ccc1/C=C(/C#N)c1nc2ccccc2[nH]1,8.11
19,Cc1ccn2c(NC3CCCCC3)c(C)nc2c1,3.89
20,NC(=O)c1c[nH]c2ccccc12,-0.45
21,O=C(NCc1ccc(F)cc1)C1CCCN(S(=O)(=O)c2cccnc2)C1 (stereo unspecified),3.46
22,CCCN1C(=O)/C(=C/c2c(N3CCNC(=O)C3CC(=O)OCC)nc3c(C)cccn3c2=O)SC1=S (stereo unspecified),12.1
23,CCOc1cc2[nH]c(=O)n(Cc3ccc(C(=O)NCCOC)cc3)c(=O)c2cc1OCC,1.15
24,Cc1cccc(OCC2=N/C(=C\N(C)C)C(=O)O2)c1,2.11

# Reference: PubChem BioAssay AID1628 (Sanford-Burnham Center for Chemical Genomics, 2009)
